Laboratory results as given in PubChem BioAssay AID1159580 (chemical genetic matrix, 2015).
Several values for one entry are separate records, joined by “and”; a condition that tells them apart may be missing. Equal values may be shown once. The campaign covered roughly 5,500 compounds. About 2,000 (36%) were called active. About 18% were inconclusive and are not listed. Cut-off read from the data, not from the text of the source: active = normalized growth mostly below about 0.91 (no sharp cut-off); inconclusive = no clear call, values can overlap the other calls; inactive = mostly above about 0.92. This is one part of the list.

Assay: chemical genetic growth profiling, strain panel (AID 1159580);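 note: tested at 20 µM; growth read once vehicle control cultures reached saturation at 30 °C; 1 = growth at the plate median or of vehicle wells; lower values mean less growth of the strain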
Settings: growth OD
[1] = S. cerevisiae deletion strains, locus YPL241C, strain CIN2, stronger effect = lower value

Measured: normalized growth

Oc1c(Cl)c(Cl)c(Cl)c(Cl)c1Cl
active: S. cerevisiae deletion strains, locus YAL013W, strain DEP1, stronger effect = lower value 0.885 | S. cerevisiae deletion strains, locus YBR021W, strain FUR4, stronger effect = lower value 0.636 | S. cerevisiae deletion strains, locus YBR229C, strain ROT2, stronger effect = lower value 0.845 | S. cerevisiae deletion strains, locus YCL029C, strain bik1, stronger effect = lower value 0.672 | S. cerevisiae deletion strains, locus YDL035C, strain GPR1, stronger effect = lower value 0.834 | S. cerevisiae deletion strains, locus YDL074C, strain BRE1, stronger effect = lower value 0.704 | S. cerevisiae deletion strains, locus YDL101C, strain DUN1, stronger effect = lower value 0.885 | S. cerevisiae deletion strains, locus YDL134C, strain PPH21, stronger effect = lower value 0.816 | S. cerevisiae deletion strains, locus YDL185W, strain tfp1, stronger effect = lower value 0.176 | S. cerevisiae deletion strains, locus YDL192W, strain arf1, stronger effect = lower value 0.811 | S. cerevisiae deletion strains, locus YDR101C, strain arx1, stronger effect = lower value 0.758 | S. cerevisiae deletion strains, locus YDR150W, strain NUM1, stronger effect = lower value 0.786 | S. cerevisiae deletion strains, locus YDR162C, strain NBP2, stronger effect = lower value 0.607 | S. cerevisiae deletion strains, locus YDR318W, strain mcm21, stronger effect = lower value 0.686 | S. cerevisiae deletion strains, locus YDR388W, stronger effect = lower value 0.763 | S. cerevisiae deletion strains, locus YDR502C, strain sam2, stronger effect = lower value 0.73 | S. cerevisiae deletion strains, locus YEL061C, strain CIN8, stronger effect = lower value 0.819 | S. cerevisiae deletion strains, locus YER110C, stronger effect = lower value 0.383 | S. cerevisiae deletion strains, locus YER155C, strain BEM2, stronger effect = lower value 0.669 | S. cerevisiae deletion strains, locus YER167W, strain BCK2, stronger effect = lower value 0.659 | S. cerevisiae deletion strains, locus YGL078C, strain dbp3, stronger effect = lower value 0.759 | S. cerevisiae deletion strains, locus YGL086W, strain mad1, stronger effect = lower value 0.772 | S. cerevisiae deletion strains, locus YGL248W, strain PDE1, stronger effect = lower value 0.818 | S. cerevisiae deletion strains, locus YGR078C, strain PAC10, stronger effect = lower value 0.745 | S. cerevisiae deletion strains, locus YGR135W, strain pre9, stronger effect = lower value 0.732 | S. cerevisiae deletion strains, locus YGR229C, strain SMI1, stronger effect = lower value 0.594 | S. cerevisiae deletion strains, locus YGR252W, strain gcn5, stronger effect = lower value 0.637 | S. cerevisiae deletion strains, locus YHR030C, strain SLT2, stronger effect = lower value 0.792 and 0.128 | S. cerevisiae deletion strains, locus YHR079C, strain IRE1 (second series), stronger effect = lower value 0.659 | S. cerevisiae deletion strains, locus YHR079C, strain IRE1, stronger effect = lower value 0.111 | S. cerevisiae deletion strains, locus YHR094C, strain hxt1, stronger effect = lower value 0.75 | S. cerevisiae deletion strains, locus YHR129C, strain ARP1, stronger effect = lower value 0.775 | S. cerevisiae deletion strains, locus YHR200W, strain rpn10, stronger effect = lower value 0.755 | S. cerevisiae deletion strains, locus YIL066C, strain RNR3, stronger effect = lower value 0.71 | S. cerevisiae deletion strains, locus YIL125W, strain kgd1, stronger effect = lower value 0.463 | S. cerevisiae deletion strains, locus YIR030C, strain dcg1, stronger effect = lower value 0.688 | S. cerevisiae deletion strains, locus YJL095W, strain BCK1, stronger effect = lower value 0.635 and 0.181 | S. cerevisiae deletion strains, locus YJL134W, strain LCB3, stronger effect = lower value 0.835 | S. cerevisiae deletion strains, locus YJL168C, strain set2, stronger effect = lower value 0.757 | S. cerevisiae deletion strains, locus YJL187C, strain SWE1 (second series), stronger effect = lower value 0.818 | S. cerevisiae deletion strains, locus YJR043C, strain POL32, stronger effect = lower value 0.716 | S. cerevisiae deletion strains, locus YJR066W, strain TOR1, stronger effect = lower value 0.00405 | S. cerevisiae deletion strains, locus YJR075W, strain HOC1, stronger effect = lower value 0.71 | S. cerevisiae deletion strains, locus YKL009W, strain mrt4, stronger effect = lower value 0.569 | S. cerevisiae deletion strains, locus YKL068W, stronger effect = lower value 0.759 | S. cerevisiae deletion strains, locus YKL085W, strain MDH1 (second series), stronger effect = lower value 0.647 | S. cerevisiae deletion strains, locus YKL085W, strain MDH1, stronger effect = lower value 0.647 | S. cerevisiae deletion strains, locus YKL190W, strain CNB1, stronger effect = lower value 0.811 | S. cerevisiae deletion strains, locus YKR001C, strain vps1, stronger effect = lower value 0.3 | S. cerevisiae deletion strains, locus YLR039C, strain RIC1, stronger effect = lower value 0.332 | S. cerevisiae deletion strains, locus YLR058C, strain SHM2, stronger effect = lower value 0.801 | S. cerevisiae deletion strains, locus YLR102C, strain apc9, stronger effect = lower value 0.739 | S. cerevisiae deletion strains, locus YLR113W, strain HOG1, stronger effect = lower value 0.16 | S. cerevisiae deletion strains, locus YLR262C, strain YPT6, stronger effect = lower value 0.365 | S. cerevisiae deletion strains, locus YLR268W, strain sec22, stronger effect = lower value 0.718 | S. cerevisiae deletion strains, locus YLR330W, strain CHS5, stronger effect = lower value 0.778 | S. cerevisiae deletion strains, locus YLR342W, strain FKS1 (second series), stronger effect = lower value 0.743 | S. cerevisiae deletion strains, locus YLR371W, strain rom2, stronger effect = lower value 0.79 | S. cerevisiae deletion strains, locus YLR418C, strain cdc73, stronger effect = lower value 0.41 | S. cerevisiae deletion strains, locus YML016C, strain PPZ1, stronger effect = lower value 0.831 | S. cerevisiae deletion strains, locus YML032C, strain rad52, stronger effect = lower value 0.709 | S. cerevisiae deletion strains, locus YML124C, strain tub3, stronger effect = lower value 0.739 | S. cerevisiae deletion strains, locus YMR078C, strain ctf18, stronger effect = lower value 0.554 | S. cerevisiae deletion strains, locus YMR223W, strain ubp8, stronger effect = lower value 0.73 | S. cerevisiae deletion strains, locus YMR263W, strain SAP30, stronger effect = lower value 0.773 | S. cerevisiae deletion strains, locus YMR307W, strain GAS1, stronger effect = lower value 0.391 | S. cerevisiae deletion strains, locus YNL067W, strain RPL9B, stronger effect = lower value 0.791 | S. cerevisiae deletion strains, locus YNL153C, strain GIM3, stronger effect = lower value 0.85 | S. cerevisiae deletion strains, locus YNL183C, strain NPR1, stronger effect = lower value -0.00166 | S. cerevisiae deletion strains, locus YNL233W, strain BNI4, stronger effect = lower value 0.782 | S. cerevisiae deletion strains, locus YNL250W, strain rad50, stronger effect = lower value 0.585 | S. cerevisiae deletion strains, locus YNL271C, strain bni1, stronger effect = lower value 0.7 | S. cerevisiae deletion strains, locus YNL298W, strain CLA4, stronger effect = lower value 0.679 | S. cerevisiae deletion strains, locus YNL307C, strain MCK1, stronger effect = lower value 0.226 | S. cerevisiae deletion strains, locus YNL322C, strain KRE1, stronger effect = lower value 0.826 | S. cerevisiae deletion strains, locus YNR052C, strain pop2, stronger effect = lower value 0.802 | S. cerevisiae deletion strains, locus YOL147C, strain pex11, stronger effect = lower value 0.603 | S. cerevisiae deletion strains, locus YOR061W, strain CKA2, stronger effect = lower value 0.826 | S. cerevisiae deletion strains, locus YOR069W, strain VPS5, stronger effect = lower value 0.849 | S. cerevisiae deletion strains, locus YOR136W, strain idh2, stronger effect = lower value 0.828 | S. cerevisiae deletion strains, locus YOR144C, strain elg1, stronger effect = lower value 0.756 | S. cerevisiae deletion strains, locus YOR184W, strain ser1, stronger effect = lower value 0.584 | S. cerevisiae deletion strains, locus YOR231W, strain MKK1, stronger effect = lower value 0.106 | S. cerevisiae deletion strains, locus YOR316C, strain cot1, stronger effect = lower value 0.688 | S. cerevisiae deletion strains, locus YPL055C, strain LGE1, stronger effect = lower value 0.732 | [1] 0.819 | S. cerevisiae deletion strains, locus YPL256C, strain CLN2, stronger effect = lower value 0.113 | S. cerevisiae deletion strains, locus YPR119W, strain clb2, stronger effect = lower value 0.691 | S. cerevisiae deletion strains, locus YPR141C, strain kar3, stronger effect = lower value 0.724 | S. cerevisiae deletion strains, locus YPR163C, strain tif3, stronger effect = lower value 0.562 | S. cerevisiae deletion strains, locus YPR167C, strain met16, stronger effect = lower value 0.731 | S. cerevisiae deletion strains, strain wtn01, stronger effect = lower value 0.732 | S. cerevisiae strains, strain wild type, stronger effect = lower value 0.809
inactive: S. cerevisiae deletion strains, locus YIL073C, strain SPO22, stronger effect = lower value 0.801 | S. cerevisiae deletion strains, locus YNL128W, strain TEP1, stronger effect = lower value 0.878 | S. cerevisiae deletion strains, locus YOL006C, strain TOP1, stronger effect = lower value 0.739 | S. cerevisiae deletion strains, locus YOL012C, strain htz1 0.527

NC(=O)COc1c(F)cc(SCCNS(=O)(=O)c2ccccc2)cc1F
inactive: S. cerevisiae deletion strains, locus YAL040C, strain CLN3, stronger effect = lower value 1.03 | S. cerevisiae deletion strains, locus YCL061C, strain MRC1 (second series), stronger effect = lower value 1 | S. cerevisiae deletion strains, locus YDR363W, strain ESC2, stronger effect = lower value 0.968 | S. cerevisiae deletion strains, locus YER002W, strain NOP16, stronger effect = lower value 0.97 | S. cerevisiae deletion strains, locus YNL175C, strain NOP13, stronger effect = lower value 0.977 | S. cerevisiae deletion strains, locus YNL197C, strain WHI3, stronger effect = lower value 0.975 | S. cerevisiae deletion strains, locus YNL224C, strain SQS1, stronger effect = lower value 0.983 | S. cerevisiae deletion strains, locus YOR083W, strain WHI5 (second series), stronger effect = lower value 0.998 | [1] 0.996
